In the library only some 2.2% were active in any assay of this set; here they are far more common.
HIF act: HIF pathway transcriptional activation. hit rate 0.32% among 300,000. U2OS HRE-luciferase reporter, luminescence; normalized: DMSO 0%, desferrioxamine 100%. activation, % at 7.5 µM (by protocol);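 active means mean activation of at least 10% of the iron chelator positive control signal, with at least half of replicates also reaching 10%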
SMARCA2 activ: activators of SMARCA2 function; activation, % at 9.1 µM; AID 652017; MG213 cells, MMTV-luciferase reporter, dexamethasone, overnight; hit rate 1% among 370,000; in the data active means activation above about 7.8%;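 further: 0% = vehicle wells and 100% = reference activator wells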
Hsp70 activator: switches on Hsp70 transcription; HeLa Hsp70 promoter luciferase reporter, luminescence; scaled: vehicle 0, proteasome-inhibitor control 100%; activation, % at 10 µM; hit rate 0.04% among 200,000; AID 1203;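 active means activation above the mean across all tested compounds plus 3 SD, cutoff set per campaign, cut at about 5.5% in these data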;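 further: 100% = MG132 at 30 µM as the positive control and 0% = DMSO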
GalR3 antagonist: antagonists of human GalR3 | O60755 | HEK293 GalR3-CNG cAMP membrane potential fluorescence; galR3 body fused to GalR1 C-terminus | inhibition, % at 3 µM | hit rate 0.44% among 360,000;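 active means inhibition above the screen-wide average plus 3 SD, cut at about 13% in these data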;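 further: forskolin and galanin both at EC90 stimulate the cells; cAMP rise reported by CNG channel membrane potential dye signal; 0% = forskolin plus galanin with DMSO and 100% = forskolin alone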
Target sequence (O60755 1-299 limits assumed): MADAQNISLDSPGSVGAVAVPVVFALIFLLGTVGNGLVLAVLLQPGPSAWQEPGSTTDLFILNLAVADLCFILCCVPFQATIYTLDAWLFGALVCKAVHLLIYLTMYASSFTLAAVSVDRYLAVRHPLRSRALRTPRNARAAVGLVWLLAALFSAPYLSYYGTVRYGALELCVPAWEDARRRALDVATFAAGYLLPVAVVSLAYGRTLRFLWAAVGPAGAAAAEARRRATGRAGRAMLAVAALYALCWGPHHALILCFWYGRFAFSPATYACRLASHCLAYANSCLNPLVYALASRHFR
FXN GAA850 act: increases GAA850 frataxin promoter reporter activity. HEK293 lucGAA850 FXN promoter luciferase reporter, 24 h; percent of 10 µM SAHA response. activation, % at 6 µM. hit rate 0.56% among 360,000. AID 540364;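 active means activation above the average of all compounds screened plus 3 SD, cutoff fixed separately per campaign, cut at about 7.5% in these data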;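 further: 0% = DMSO wells and 100% = 10 µM SAHA wells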
GAA30 counter: GAA30 FXN promoter activation counter-screen; HEK293 lucGAA30 FXN promoter luciferase, 24 h; DMSO = 0%, 5 µM ipriflavone = 100%; shares compounds with FXN GAA850 act; hit rate 66% among 1,900; activation, % at 6 µM;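 active means mean activation above the mean of solvent-only control wells plus 3 SD, cut at about 22% in these data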;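 further: counterscreen of GAA850 promoter hits where activity marks nonselective or luminescence artifacts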
GAA850 confirm: confirmation of GAA850 frataxin (FXN) promoter activators. shares compounds with FXN GAA850 act. HEK293 lucGAA850 FXN promoter luciferase reporter, 24 h; 100% = activation by SAHA. activation, % at 6 µM. hit rate 86% among 1,900. AID 588351;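 active means mean activation above a set limit taken from the primary screen, cut at about 8% in these data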;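 further: 0% = DMSO wells and 100% = 10 µM SAHA wells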
* = called active by the depositor; nt = no result shown.

SMILES	HIF act	SMARCA2 activ	Hsp70 activator	GalR3 antagonist	FXN GAA850 act	GAA30 counter	GAA850 confirm
CCOC(=O)c1ccc(N=c2sc(C(=O)OC)cc(=O)n2Cc2ccco2)cc1	0	0	1	nt	15*	7	35*
Cc1ccc(NS(=O)(=O)c2c(C(=O)N3CCOCC3)c(C)n(C)c2C)cc1	0	-3	nt	2	0	nt	nt
Cc1ccc(NC(=O)C(=O)NCc2ccccn2)cc1	3	3	0	-2	8.3*	90*	38*
Cc1ccsc1/C=N/Nc1ncnc2nc[nH]c12	0	5	1	-4	13*	129*	48*
COc1ccc2nc(SC(C(=O)c3ccccc3)c3ccccc3)nc(C)c2c1 (stereo not given)	0	1	0	0	11*	20	19*
COc1ccc(C(=O)OCC(=O)N2CCCCC2)cc1[N+](=O)[O-]	0	-2	0	-4	0	nt	nt
CCC(C)NC(=O)c1cnn2c(C)c3c(nc12)CCCC3 (stereo not given)	0	0	0	8	7.8*	18	9.6*
CCOc1cc([N+](=O)[O-])c2nc(N)sc2c1	1	8	nt	-4	7.9*	39*	19*
O=C1Nc2ccccc2Nc2ccc([N+](=O)[O-])cc21	-14	-3	nt	-10	8.3*	115*	35*
C(=N\Nc1ncnc2nc[nH]c12)/c1cccs1	4	1	0	-5	12*	88*	43*
Cc1cc(OC(C)C(=O)N(Cc2ccco2)C2CCS(=O)(=O)C2)ccc1Cl (stereo not given)	0	nt	nt	nt	12*	9	5
COc1ccc(N2C(=O)c3n[nH]c(C)c3C2c2ccccc2)cc1 (stereo not given)	nt	0	nt	-6	nt	nt	nt
Cc1cc(C)cc(NC(=O)c2cc(Cl)sc2Cl)c1	0	-1	0	-5	1	nt	nt
CC[C@@]12C(=O)N(c3ccc(C)cc3)C(=O)N1[C@H](c1ccc(Br)cc1)[C@@H]1C(=O)N(C(C)(C)C)C(=O)[C@@H]12	0	0	nt	-8	13*	28*	10*
COc1ccc(C(=O)OCC(=O)Nc2ccc3c(c2)OCCO3)c(OC)c1	nt	3	nt	-3	0	nt	nt
Cc1c2c(nc3c(C(=O)NC4CC4)cnn13)CCCC2	1	5	0	-7	4	nt	nt
Cc1cccc(-c2cccc3c4c([nH]c23)[C@@H]2C[C@H](N(C)C(=O)Nc3ccccc3)[C@H]([C@H](C)O)CN2CC4)c1	nt	5	nt	nt	nt	nt	nt
CCc1ccc(Cn2c(=O)n(Cc3ccc(C(=O)NCCCOC)cc3)c(=O)c3ccccc32)cc1	nt	1	nt	nt	nt	nt	nt
O=C1NC(=O)C(CC(=O)N(Cc2ccco2)C2(C(=O)NC3CCCC3)CCCCC2)N1 (stereo not given)	-29	-2	0	-4	-2	nt	nt
COCCn1c(SCC(=O)Nc2ccccc2OC)nc2c([nH]c3ccccc32)c1=O	0	-2	nt	-5	8.0*	14	7.9*
Brc1ccc(/C=N/Nc2ccccn2)cc1	2	3	0	-5	9.5*	105*	39*
CCOC(=O)/C(=N\Nc1ccc(Cl)cc1)c1csc(Nc2ccccc2)n1	-41	-2	0	1	8.0*	34*	24*
Cc1cccc(N2CCN(C(=O)c3ccnn3C)CC2)c1C	0	-1	nt	-2	0	nt	nt
O=c1nc(N/N=C/c2c[nH]c3ccccc23)cn[nH]1	1	5	nt	-4	7.8*	103*	24*
COc1ccc(CN(CCC#N)CCC2(c3ccccc3)CC(C)N(C)CC2C)cc1OC (stereo not given)	0	8	nt	2	0	nt	nt
SMILES	HIF act	SMARCA2 activ	Hsp70 activator	GalR3 antagonist	FXN GAA850 act	GAA30 counter	GAA850 confirm
O=S1(=O)c2ccc(N3CCSCC3)cc2Oc2ccccc2CN1Cc1cn(Cc2ccc(Cl)cc2)nn1	nt	-1	nt	nt	nt	nt	nt
CC(/C=C/c1ccco1)=N/NC(=O)Cc1cccs1	-1	1	0	-3	8.2*	37*	18*
CS(=O)(=O)Nc1ccc(-c2nnc3n2CCCCC3)cc1	-2	-1	nt	-10	1	nt	nt
COC(=O)[C@]1(C)N[C@H](CN(C)C(=O)Nc2ccc(OC)cc2)[C@@H]2C(=O)N(Cc3ccccc3)C(=O)[C@@H]21	nt	-3	nt	-6	8.3*	19	17*
Cc1ccc(-n2c(SCc3nc4ccccc4[nH]3)nnc2-c2ccccn2)cc1	nt	0	nt	nt	nt	nt	nt
Cc1ccc(CNc2ccc3c(c2)ncn3C(C)(C)C)cc1	3	2	0	-3	10.0*	107*	37*
CCOC(=O)N1CCc2c(sc3c2C(=O)NC(c2ccccc2)N3)C1 (stereo not given)	0	nt	0	nt	1	nt	nt
COC(=O)C1CN(Cc2ccc(Cl)cc2)CCS(=O)(=O)N1Cc1cn(Cc2ccccc2)nn1 (stereo not given)	nt	-3	nt	nt	nt	nt	nt
COc1nc(NCCO)nc(Nc2ccccc2F)n1	2	6	0	-6	14*	86*	25*
Cc1ccc(-c2nc(NCc3cccnc3)c3ccccc3n2)cc1	0	-1	1	-12	7.7*	30*	13*
c1cncc(Nc2nc(-c3cccnc3)cs2)c1	1	1	0	-4	5	nt	nt
CCCCN1CN2Cc3cc(F)ccc3C2CS1(=O)=O (stereo not given)	nt	-2	nt	nt	nt	nt	nt
Cc1nn2cc(-c3ccc(Cl)cc3)cnc2c1Cl	4	-1	0	0	7.7*	119*	37*
Cc1nn2cc(-c3ncc(C(F)(F)F)cc3Cl)cnc2c1Br	-4	4	0	-1	10.0*	54*	20*
COC(=O)[C@]1(C)N[C@H](CN(C)C(=O)Nc2ccc(C)cc2)[C@@H]2C(=O)N(Cc3ccccc3)C(=O)[C@@H]21	nt	7	nt	-7	12*	25*	7
CC(C)[C@H]1Cn2nnc(-c3ccccc3)c2Cn2c3ccccc3c(=O)n21	nt	0	nt	nt	nt	nt	nt
COC(=O)CN1C(=O)C(C)=C(c2ccc(C)cc2)S1(=O)=O	0	-4	0	-7	13*	26*	8.2*
CCOc1ccc(CCNC(=O)COC(=O)c2cc([N+](=O)[O-])ccc2N2CCOCC2)cc1OCC	0	0	nt	2	0	nt	nt
O=C1C=CC(=O)c2c(O)c(N3CCN(CCOCCO)CC3)c(Br)c(O)c21	nt	5	nt	-2	14*	-98	-30
Cc1nc2c(-c3ccccc3)cnn2c(N2CCOCC2)c1C	2	4	nt	-9	8.3*	127*	44*
O=C(N/N=C/c1ccc(O)cc1)Nc1cccc2nsnc12	4	7	0	0	11*	57*	37*
